Source: PubChem BioAssay AID2718 (Broad Institute, 2010)
Hit rate of the full screen: of about 320,000 compounds, about 480 (0.15%) were called active. Inconclusive results (about 1%) are left out. The sample as a whole holds a higher share of actives than the screen did. A number with no mark means an inactive call. Rule as the data show it: active = inhibition above about 26% (passing the limit was not always enough); inconclusive = no clear call, values can overlap the other calls.

Each molecule was assayed against Histone deacetylase 3 (Homo sapiens) (UniProt O15379) (assay: inhibition of human HDAC3 enzyme activity – biochemical, fluorescence, cell-free homogeneous, primary screen (AID 2718)). Conditions: recombinant HDAC3, fluorogenic peptide/trypsin coupled, at 8.3 µM, stronger effect = higher value.
Histone deacetylase 3 (Homo sapiens), sequence (O15379 whole entry, looked up): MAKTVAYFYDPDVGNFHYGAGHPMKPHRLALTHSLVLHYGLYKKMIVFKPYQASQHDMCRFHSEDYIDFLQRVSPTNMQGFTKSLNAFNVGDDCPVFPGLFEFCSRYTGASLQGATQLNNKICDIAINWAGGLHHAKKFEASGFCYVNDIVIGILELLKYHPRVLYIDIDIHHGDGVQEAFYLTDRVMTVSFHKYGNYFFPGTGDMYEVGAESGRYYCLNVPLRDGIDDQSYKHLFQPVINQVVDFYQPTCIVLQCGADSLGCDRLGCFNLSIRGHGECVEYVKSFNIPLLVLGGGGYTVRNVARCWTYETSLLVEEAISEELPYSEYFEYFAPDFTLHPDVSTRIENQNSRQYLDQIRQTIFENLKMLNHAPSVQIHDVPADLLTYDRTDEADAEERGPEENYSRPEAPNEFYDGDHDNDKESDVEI
With `Cc1ccc2nc(-c3ccc(NC(=O)c4cccnc4)cc3)oc2c1` the inhibition was -0.79%. With `CS(=O)(=O)c1ccc(Cl)c(NC(=O)COC(=O)c2cccc(S(=O)(=O)N3CCCC3)c2)c1` the inhibition was 5.04%. With `CCOC(=O)Cn1c(-c2cccnc2Cl)nc2ccccc21` the inhibition was 2.13%. Work on `COc1cc(/C=C/C(=O)OCC(=O)c2ccccc2)cc(OC)c1OC` yielded an inhibition of -7.7%. `CCC(CO)Oc1cc(NC(=O)c2cccc(F)c2)c2ncn(C(C)C)c2c1` (stereo not drawn) showed an inhibition of -0.176%. `C[C@H]1CN([C@@H](C)CO)C(=O)Cc2cc(NS(C)(=O)=O)ccc2O[C@@H]1CN(C)CC1CC1` was tested, and the inhibition was -7.37%. `C=CC[C@H](CC(=O)OC(C)(C)C)C(=O)OC[C@H]1CCCN1C(=O)[C@H](CC=C)CC(=O)N(CCO)Cc1ccccc1` showed an inhibition of 1.66%. `C=CCC[C@H](Cc1ccc(F)cc1)C(=O)OC[C@H](C)NC(=O)[C@H](CC=C)CC(=O)N(CCO)Cc1ccccc1` was tested, and the inhibition was 30.2% (active). Work on `Cc1cc(C)n(C(=O)CCNC(=O)c2ccccc2Cl)n1` yielded an inhibition of -13.4%. `Cc1ccc(NC(=O)C2CC2)cc1S(=O)(=O)N1CCOCC1` gave an inhibition of 1.59%. For `COc1ccc(N2C(=O)C(CC(=O)Nc3ccc(F)cc3)N(CCc3cccs3)C2=O)cc1` (stereo not drawn), the inhibition was -0.706%. For `O=C(Nc1ncccc1O)c1ccc(S(=O)(=O)N2CCCC2)cc1`, the inhibition was 72.1% (active). Work on `CCN(C(=O)CSc1nnnn1-c1ccc(OC)cc1)C1CCS(=O)(=O)C1` (stereo not drawn) yielded an inhibition of -1.21%. Molecule `CCN(C[C@H]1N[C@@](CC)(C(=O)OC)[C@H]2C(=O)N(Cc3ccccc3)C(=O)[C@@H]12)S(=O)(=O)c1ccc(C(F)(F)F)cc1` has an inhibition of 4.73%. In the case of `Cc1nn(C)c(C)c1CN(C(=O)CCc1nnc(Cc2c[nH]c3ccccc23)o1)C(C)C`, the inhibition is reported as -1.72%. For `CCCCOc1ccc(N(CC(=O)NCC2CCCO2)C(=O)CCC(=O)Nc2cc(C)ccn2)cc1` (stereo not drawn), the inhibition was 1.38%. `CC(C)Cn1c(SCC(=O)Nc2ccc(Cl)cc2F)nc(O)cc1=O` was tested, and the inhibition was 8.68%. In the case of `C=CCC[C@@H](Cc1ccc(F)cc1)C(=O)OC[C@@H](C)NC(=O)[C@H](CC=C)CC(=O)N(CCO)Cc1ccccc1`, the inhibition is reported as 2.58%. With `CNC(=O)NC(=O)C(OC(=O)c1cccc(S(=O)(=O)N2CCCCC2)c1)c1ccccc1` (stereo not drawn) the inhibition was 30.1% (active). With `Cc1nnc(SCC(=O)Nc2ccc(S(=O)(=O)Nc3ccc(Cl)nn3)cc2)s1` the inhibition was 0.425%. In the case of `COCCCNC(=S)N(CCN(C)C)Cc1cc2cc3c(cc2[nH]c1=O)OCCO3`, the inhibition is reported as 54.7% (active). In the case of `C[C@H](CO)N1C[C@H](C)[C@@H](CN(C)C(=O)Nc2ccc3c(c2)OCO3)Oc2c(cccc2N(C)C)C1=O`, the inhibition is reported as -8.66%. `CC(C)(C)OC(=O)C[C@@H]1C/C=C\C[C@H](CC(=O)N[C@@H](CO)Cc2ccccc2)C(=O)N[C@H](Cc2ccccc2)COC1=O` gave an inhibition of -0.452%. For `CCCCCCC(=O)N(O)C1CC(=O)N(c2ccccc2)C1=O` (stereo not drawn), the inhibition was 78.3% (active). Work on `O=C(COC(=O)c1cc[n+]([O-])cc1)Nc1ccc(Cl)c(C(F)(F)F)c1` yielded an inhibition of -1.85%. `COc1ccc(C(=O)COC(=O)C(O)c2ccccc2)c(OC)c1` (stereo not drawn) showed an inhibition of 8.77%. `S=c1[nH]c2ccccc2c2ccccc12` showed an inhibition of 2.2%. In the case of `COc1ccccc1NS(=O)(=O)c1ccc(C)c(C(=O)NNC(=O)c2csc(N3CCOCC3)n2)c1`, the inhibition is reported as -8.84%. In the case of `CCN(CC)CCCNC(=S)N(CCO)Cc1cc2cc3c(cc2[nH]c1=O)OCO3`, the inhibition is reported as 3.65%. With `COc1ccc(C(=O)OCc2cc(=O)n3ccsc3n2)cc1F` the inhibition was 0.474%. For `Fc1ccc2cnc(-c3ccccc3)cc2c1`, the inhibition was -0.273%. Work on `C#CCOCCOCCOCCNc1nc(N2CCN(C(=O)CCCCCCCCCCNC(=O)Cn3cc(CCCCCN)nn3)CC2)nc(N2CCN(C(=O)CCCCCCCCCCNC(=O)[C@H](CO)n3cc(CCCSC)nn3)CC2)n1` yielded an inhibition of 22.2%. In the case of `Clc1cccc(Cl)c1Cn1nnc(-c2cccs2)n1`, the inhibition is reported as -9.16%. Work on `Cc1ccccc1N/C(SCc1ccc(Cl)cc1)=C(/C#N)C(N)=O` yielded an inhibition of 15.5%. With `S=c1[nH]nc2c3c4c(sc3ncn12)CCCC4` the inhibition was 42.4% (active). In the case of `COCCN(CCOC)S(=O)(=O)NC[C@H]1O[C@@H](n2cnc3c(N)ncnc32)[C@H](O)[C@@H]1O`, the inhibition is reported as -1.58%. For `Cc1ccsc1C(=O)NNC(=O)COc1ccc(Br)cc1`, the inhibition was -2.82%. For `COc1ccc(C(=O)n2nc(C)c(Br)c2C)cc1OC`, the inhibition was 38.4% (active). `COc1cc(OC)cc(-c2cc3ccc(F)cc3cn2)c1` showed an inhibition of 5.76%. With `Cc1ccc(NS(=O)(=O)c2ccc(C(=O)NCCCN3CCOCC3)cc2)cc1` the inhibition was -2.45%. For `CC1(C)CC(=O)C=C(c2ccc(Cl)c(C(F)(F)F)c2)C1`, the inhibition was 3.15%. Molecule `CC(C)n1cnc2c(NCc3ccccc3)cc(N[C@@H](CO)Cc3ccccc3)cc21` has an inhibition of 11.4%. `C=CCC[C@H](Cc1ccc(F)cc1)C(=O)OC[C@@H](NC(=O)[C@@H](CC=C)CC(=O)N[C@H](CO)Cc1ccccc1)C(C)(C)C` was tested, and the inhibition was 41.7% (active). Molecule `Cc1ccc(-c2nn(-c3ccccc3)cc2CN(Cc2ccccc2)C(=O)CCC(=O)O)o1` has an inhibition of -11.8%. Work on `Clc1ccc2nc(CSc3ccccc3)cn2c1` yielded an inhibition of 10.1%. In the case of `CC(C)(C)OC(=O)C[C@@H]1C/C=C\C[C@@H](CC(=O)N[C@H](CO)Cc2ccccc2)C(=O)NC[C@@H](c2ccccc2)OC1=O`, the inhibition is reported as -3.9%. `CC1(C)CC[C@@]2(C(=O)O)C(C1)C1=CCC3[C@@]4(C)CC[C@H](O)C(C)(C)C4CC[C@@]3(C)[C@]1(C)C[C@H]2O` (stereo partly drawn) showed an inhibition of -0.0116%. `O=C(COc1ccc(F)cc1Br)NCC1COc2ccccc2O1` (stereo not drawn) was tested, and the inhibition was -3.53%. With `Nn1c(SCC(=O)NC2CCCc3ccccc32)nnc1C1CC1` (stereo not drawn) the inhibition was 2.63%. `C=CC[C@@H](CC(=O)N[C@H](CO)Cc1ccccc1)C(=O)N[C@@H](COC(=O)[C@@H](CC=C)Cc1ccc(F)cc1)Cc1c[nH]c2ccccc12` gave an inhibition of 0.653%. `COc1cccc(NC(=O)C2c3cc(OC)c(OC)cc3C(=O)N(C)C2c2cccnc2)c1` (stereo not drawn) was tested, and the inhibition was 35.6% (active). `CCN(CC)S(=O)(=O)c1ccc2c3c(cccc13)C(=O)S2` was tested, and the inhibition was 3.45%. With `CC1COC2C(O1)N(S(C)(=O)=O)CCN2S(C)(=O)=O` (stereo not drawn) the inhibition was -8.42%. `COc1ccc(S(=O)(=O)N(C)C[C@@H]2Oc3ccc(NC(=O)Nc4c(C)noc4C)cc3C(=O)N([C@H](C)CO)C[C@@H]2C)cc1` showed an inhibition of -1.76%. For `C=CCC[C@@H](Cc1ccc(F)cc1)C(=O)OC[C@H](Cc1c[nH]c2ccccc12)NC(=O)[C@@H](CC=C)CC(=O)N(CCO)Cc1ccccc1`, the inhibition was 41.9% (active). For `N=c1c2c3c(sc2ncn1N)CCCC3`, the inhibition was 9.19%. `C#CCOCCOCCOCCNc1nc(N2CCN(C(=O)CCCCCCCCCCNC(=O)[C@H](CCCCN)n3cc(C)nn3)CC2)nc(N2CCN(C(=O)CCCCCCCCCCNC(=O)[C@H](CO)n3cc(CCCSC)nn3)CC2)n1` gave an inhibition of 17.4%. `CCOc1ccc(N2C(=O)CC(N(O)c3ccccc3)C2=O)cc1` (stereo not drawn) showed an inhibition of -2.22%. `O=C(OCC(=O)N1CCCCCC1)c1ccc(Br)c(S(=O)(=O)N2CCOCC2)c1` showed an inhibition of -0.213%. `COc1ccc(C(=O)NCc2ccccc2C)cc1S(=O)(=O)NC1CCCC1` showed an inhibition of 2.42%. `C=CC[C@@H](CC(=O)N[C@@H](CO)Cc1ccccc1)C(=O)N[C@H](COC(=O)[C@H](CC=C)CC(=O)OC(C)(C)C)Cc1ccccc1` showed an inhibition of 7.81%. `Cc1ccc(C)c(NC(=O)c2cc(-c3cc(C)cc(C)c3O)n[nH]2)c1` showed an inhibition of -1.79%. For `O=C(COC(=O)CCCNC(=O)c1ccc(Cl)cc1)Nc1cc(Cl)ccc1Cl`, the inhibition was -2.2%. In the case of `COC(=O)c1c(CCl)noc1C(=O)NC(C)C`, the inhibition is reported as -2.79%. `CC(=O)c1ccc(NC(=O)CSc2nc3ccccc3c(=O)n2CCCN2CCOCC2)cc1` gave an inhibition of 12.2%. For `CCCCn1c(N)c(N(CCOC)C(=O)COc2c(C)cccc2C)c(=O)[nH]c1=O`, the inhibition was -1.76%. `CCOc1ccc(NS(=O)(=O)c2cc(C)c(C)cc2C)cc1` gave an inhibition of 2.58%. Molecule `O=C(Cn1c(N2CCN(C/C=C/c3ccccc3)CC2)nc2ccccc21)c1ccccc1` has an inhibition of 11.7%. In the case of `O=C(CNC(=O)c1ccccc1F)OCC(=O)c1c[nH]c2ccccc12`, the inhibition is reported as 1.43%. Work on `O=C(Nc1ccc(Br)cn1)C1CCN(S(=O)(=O)c2cccs2)CC1` yielded an inhibition of -1.41%. `Cc1cc2c(cc1C)N(C(=O)CN1C(=O)c3ccccc3C1=O)C(C)(C)c1ssc(=S)c1-2` showed an inhibition of -10.7%. `Cc1cc(NC(=O)CSc2nnc(-c3ccco3)n2N)no1` showed an inhibition of 2.85%. Molecule `CCOc1ccc(-n2c(N)c(C(=O)NCC3CCCO3)sc2=S)cc1` (stereo not drawn) has an inhibition of 3.4%. Work on `O=C(COC(=O)c1ccco1)Nc1ccc(Cl)cn1` yielded an inhibition of 0.924%. With `COc1ccccc1C(=O)NCC(=O)OCC(=O)NNC(=O)c1ccc(Br)cc1` the inhibition was -9.69%. Molecule `Nc1ccc(N=Nc2ccccc2Cl)c(N)n1` has an inhibition of 14.3%. In the case of `O=C(CCNC(=O)c1ccc(Br)cc1)NCC(c1ccco1)N1CCCCC1` (stereo not drawn), the inhibition is reported as 2.98%. `Nn1c(SCC(=O)Nc2ccc3c(c2)CCC3)nnc1C1CC1` gave an inhibition of 1.79%.
